In the library only some 4.2% were active in any assay of this set; here they are far more common.
GDH-TPI counter-1: counter-screen for M. tuberculosis FBA inhibitors: GDH-TPI coupled enzymes. GDH-TPI coupled enzyme counterscreen, NADH absorbance. AID 588335. 1.2% of 360,000 active. inhibition, % at 4.8 µM; in the data active means inhibition above about 30%;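 further: 0% = DMSO wells and 100% = wells lacking the enzyme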
RecA intein inh: inhibitors of M. tuberculosis RecA intein splicing | 0.75% of 290,000 active | P9WHJ3 | inhibition, % (concentration not given with the values) | cell-free RecA intein splicing, fluorescence; in the data active means inhibition above about 30%;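 further: 0% = vehicle wells and 100% = reference inhibitor control wells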
Target sequence (P9WHJ3 whole entry, looked up): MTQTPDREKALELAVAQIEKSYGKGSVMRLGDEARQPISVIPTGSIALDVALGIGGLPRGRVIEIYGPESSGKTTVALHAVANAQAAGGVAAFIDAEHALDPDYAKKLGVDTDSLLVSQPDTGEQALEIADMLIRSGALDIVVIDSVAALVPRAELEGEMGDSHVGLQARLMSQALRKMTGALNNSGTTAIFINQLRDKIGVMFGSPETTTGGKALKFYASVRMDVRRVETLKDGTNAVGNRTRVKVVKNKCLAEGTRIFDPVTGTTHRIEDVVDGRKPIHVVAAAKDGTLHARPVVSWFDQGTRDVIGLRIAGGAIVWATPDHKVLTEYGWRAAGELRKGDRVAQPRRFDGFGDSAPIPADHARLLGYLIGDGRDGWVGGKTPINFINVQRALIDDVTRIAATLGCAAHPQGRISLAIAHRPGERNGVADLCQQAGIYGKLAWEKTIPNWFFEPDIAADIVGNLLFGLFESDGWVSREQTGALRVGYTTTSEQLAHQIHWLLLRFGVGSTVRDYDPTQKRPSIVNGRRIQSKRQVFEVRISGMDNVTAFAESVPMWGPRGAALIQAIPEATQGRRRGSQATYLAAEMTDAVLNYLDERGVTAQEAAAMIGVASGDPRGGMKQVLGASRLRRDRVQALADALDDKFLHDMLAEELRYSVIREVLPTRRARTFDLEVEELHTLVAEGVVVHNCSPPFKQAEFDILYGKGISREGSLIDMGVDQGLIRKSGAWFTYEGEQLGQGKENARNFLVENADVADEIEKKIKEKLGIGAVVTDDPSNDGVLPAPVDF
CCHFV vOTU inh: blocks the CCHF virus ovarian tumor domain protease; CCHFV vOTU protease, Pep-AMC fluorescence; inhibition, % at 11.5 µM; 0.55% of 370,000 active; AID 651958; in the data active means inhibition above about 30%; further: 0% = vehicle wells with enzyme and 100% = no enzyme wells
FBA Mtb inh: inhibitors of M. tuberculosis fructose-bisphosphate aldolase; P9WQA3; purified M. tuberculosis FBA, fluorescence read-out; inhibition, % at 1 µM; 2.3% of 360,000 active; AID 588726;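 further: 0% = vehicle and 100% = reference inhibitor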
Mtb FBA confirm: Mtb FBA inhibition, confirmed; shares compounds with FBA Mtb inh; purified M. tuberculosis FBA, fluorescence read-out; inhibition, % at 1 µM; 78% of 5,600 active;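 further: 0% = vehicle wells and 100% = reference inhibitor wells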
GDH-TPI counter-2: counter-screen for M. tuberculosis FBA inhibitors: GDH-TPI coupled enzyme inhibition | shares compounds with FBA Mtb inh | GDH-TPI coupled enzyme counterscreen, fluorescence | inhibition, % at 1 µM | 81% of 5,600 active; in the data active means inhibition above about 10%
* hit, by the source's call; i = inactive; · = no result shown; + = active, no number. Unless noted, no stated cut-off is given here; in the data, active means inhibition above about 27%; inactive means the rest.

SMILES	GDH-TPI counter-1	RecA intein inh	CCHFV vOTU inh	FBA Mtb inh	Mtb FBA confirm	GDH-TPI counter-2
C[C@@H]1C(=O)N2N=Cc3ccccc3[C@H]2N2N=Cc3ccccc3[C@@H]12	·	·	1	·	·	·
O=c1oc2cccnc2n1CCS(=O)(=O)c1ccc(F)cc1	8	-1	-12	39*	4	1
COCCn1c(=NC(=O)c2ccc3c(c2)OCO3)c(C#N)cc2c(=O)n3cccc(C)c3nc21	·	-2	·	·	·	·
Cc1ccc(/C=N/NC(=O)c2cccc(NC(=O)c3ccccc3C)c2)o1	13	·	14	-3	·	·
Cc1cc(=O)oc2cc(OCC(=O)NCc3ccco3)ccc12	8	-2	-2	10	·	·
O=c1c(-c2ccccc2)coc2c(CN3CCCCC3)c(O)ccc12	36*	-3	-118	106*	90*	88*
OCc1ccccc1-c1cccc2nccn12	13	·	·	15	·	·
CCCc1cc(=O)n2[nH]c(C)c(-c3ccccc3)c2n1	0	-3	-2	27*	2	-2
Clc1ccc(-c2ccnc(-n3cccc3)n2)s1	16	-14	-39	45*	+	157*
CCc1ccc(-c2cc(C)no2)cc1S(=O)(=O)Nc1ccccn1	2	3	8	15	·	·
N#CC12C(=O)NC(=O)C1(C#N)C21CCCC1 (centres undefined)	-12	·	6	0	·	·
Cc1cc(OCC(=O)NCCN2CCOCC2)c2c(C)c(C)c(=O)oc2c1	10	-5	1	52*	-6	-6
CCn1c2ccccc2c2cc(NC(=O)c3cc4c(C)nn(-c5ccccc5)c4s3)ccc21	·	·	7	·	·	·
CC1(C)Cc2nc(N)c(C(=O)NCCO)cc2CO1	10	1	-52	98*	+	+
Cc1c(C(=O)N2CCN(Cc3ccccc3)CC2)oc2c1C(=O)CC(C)(C)C2	18	-4	13	1	·	·
COCc1[nH]nc2c1C(c1ccc(F)cc1)N(Cc1ccccc1)C2=O (centres undefined)	·	·	-5	·	·	·
CCOC(=O)C1CCCN(C(=O)c2cc(-c3ccco3)nc3ccccc23)C1 (centres undefined)	5	·	-51	84*	+	157*
C=CCN=C1NC(c2ccc(Cl)cc2)C(C(=O)OC)=C(C)N1Cc1cccc(C(F)(F)F)c1 (centres undefined)	·	·	12	·	·	·
COc1ccc(C2C3=C(CC(C)(C)CC3=O)Nc3nc(C)nn32)cc1OC (centres undefined)	12	-1	-8	36*	+	+
O=C1NC(c2cccs2)Nc2ccccc21 (centres undefined)	8	·	-6	9	·	·
c1csc(CNc2nc(Oc3ccncc3)c3sccc3n2)c1	5	·	-44	43*	65*	51*
COc1ccc(-c2[nH]c(-c3cccc(OC)c3)nc2SCC(=O)NC2CCCC2)cc1	9	5	-8	40*	124*	100*
COc1cccc(-c2cnc3c(NC=O)cc(-c4ccccc4Oc4ccccc4)cn23)c1	3	·	8	0	·	·
CCN(CC)C(=O)c1cc2c(=O)n3cccc(C)c3nc2s1	12	-15	-76	69*	148*	143*
CCOC(=O)CCCN(c1[nH]c(C)c(C)c1C#N)S(=O)(=O)c1ccc(C)cc1	-9	·	-1	1	·	·
SMILES	GDH-TPI counter-1	RecA intein inh	CCHFV vOTU inh	FBA Mtb inh	Mtb FBA confirm	GDH-TPI counter-2
Cc1cc(=O)oc2c3c4c(cc12)OCCN4CCC3	6	i	-298	76*	66*	66*
CN(C)CCCNC(=O)/C(=C\c1ccc(-c2ccc(Br)cc2)o1)NC(=O)c1ccccc1	25	1	4	4	·	·
COc1ccccc1N1CCN(c2cc(N3CCCC3)nc(C)n2)CC1	3	0	5	2	·	·
Cc1ccc(CN2CC(C(=O)N3CC(C)CC(C)C3)CC2=O)cc1 (centres undefined)	-2	-1	8	2	·	·
COc1ccc(-c2cc3cc(OC)c(OC)cc3cn2)cc1	10	·	7	89*	45*	33*
Oc1ccc(C2=NN(c3ccccc3)C(c3ccc(F)cc3)C2)cc1 (centres undefined)	-7	19	-11	101*	165*	148*
COc1ccc(-c2nn(-c3ccccc3)cc2N)cc1	6	7	-36	93*	+	+

Screens as filed in PubChem.
